Here are results for 13 compounds from PubChem BioAssay (NCATS).

The structures appear in SMILES notation. Records with an inconclusive call do not appear. Activity calls are given as the source filed them. Calls follow the shape of the dose curve; as a rule, active = well fitted cell-killing curve with a large enough effect; inconclusive = small, poorly fitted or top-dose-only effect; inactive = flat fitted curve, though single readings scatter.
% is scaled to controls: 0 for no effect and ±100 for the full control effect; potency is read from the fitted curve at half-maximal effect.

The nature of the experiment: Vero-766 cells viability qHTS against the NCATS CANVASS Library: Counterscreen for Zika virus inhibition assay (AID 1347394). Also: nearly all actives have a fitted effect of over 60% in size. The settings on record: Vero 766 viability, CellTiter-Glo luminescence, 72 h; series mostly up to 46.1 µM; activity change, negative = cytotoxic: at the top concentration. An outline of the steps: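 This cytotoxicity counterscreen uses African green monkey Vero 766 cells in the absence of Zika virus. Compounds are incubated with cells for 72 h, and ATP-based luminescence reports viability.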
On the technique in general: In qHTS, concentration-response curves come from the screen itself.
As for `COc1c(O)cc2c(c1O)C(=O)c1c(coc1C)C2=O`, the “activity change, negative = cytotoxic” value was -25.2% (inactive).

For `C[C@]12CC[C@]3(C1)[C@H](CC2=O)C[C@@H](OC(=O)c1ccccc1)[C@H]1[C@](C)(C(=O)O)CCC[C@@]13C`, the Potency was 6.6 µM (active).

With `COc1ccc2[nH]c3c(c2c1)CCN1C[C@H]2C[C@@H](OC(=O)c4cc(OC)c(OC)c(OC)c4)[C@H](OC)[C@@H](OC)[C@H]2C[C@H]31`, the “activity change, negative = cytotoxic” value was -29.5% (inactive).

Turning to `C=C[C@](Cl)(CBr)CCC=C(C)C`, the “activity change, negative = cytotoxic” value was 2.21% (inactive).

As to `C=CC(CCCCC)C1C(=O)NC(=O)C1C(=O)C1C2C(C)CC(C(=O)O)CC2CC1(O)C(=O)/C=C/C` (stereo not drawn), the “activity change, negative = cytotoxic” value is -26.5% (inactive).

For `O[C@H]1c2ccccc2-c2c3c(cc4c2[C@@H]1NCC4)OCO3`, the Potency was 20.9 µM (active).

For `C[C@]12CCC[C@](C)(C(=O)O)[C@@H]1CC[C@@]1(C)c3cocc3CC[C@H]21`, the “activity change, negative = cytotoxic” value was -0.469% (inactive).

For the compound `COc1cc(C2OCC3C(c4ccc(O)c(OC)c4)OCC23)ccc1O` (stereo not drawn), the activity change, negative = cytotoxic is -3.52% [at 9.19 µM] (inactive).

Consider `COc1cc(O)c(C(=O)[C@@H]2[C@H](CC=C(C)C)C(C)=CC[C@H]2c2ccccc2)c(O)c1`, for which the Potency was 23.4 µM (active).

With `C[n+]1cc2cc(C(N)=O)[nH]c3c(=N)c(Cl)c(N)c1c23`, the “activity change, negative = cytotoxic” value is 3.71% (inactive).

As for `CCC(=O)N[C@@H](C[C@H](C)C(Cl)(Cl)Cl)C(=O)N1C(=O)C=C(OC)[C@@H]1CC(C)C`, the “activity change, negative = cytotoxic” value was -11.2% (inactive).

For the compound `C/C1=C/[C@@H](C)[C@H](O)[C@@H](O)/C=C/CC/C=C/C(=O)O[C@@H]1[C@H](C)C(=O)CCCC1CC(=O)NC(=O)C1`, the “activity change, negative = cytotoxic” value is -19.9% (inactive).

As for `CN1CC[C@]2(c3cccc4c3N[C@H]3N(C)CC[C@@]43[C@]34CCN(C)[C@H]3Nc3ccccc34)c3ccccc3N[C@H]12`, the Potency was 20.9 µM (active).
